Shown are actives, neighbours in structure and some others; about 3.2% of the full set was active somewhere.
FBPA coupling cs: counter-screen for Giardia aldolase inhibitors: coupling enzyme system; coupling enzyme system counterscreen, AmpLite Red fluorescence; activity change, negative = inhibition, % at 58.2 µM, hits read low; 290,000 tested, 0.67% active; in the data active = activity change below about -30%
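Fluorescence at 525 nm excitation and 598 nm emission measured inhibition of the coupled detection system without aldolase. Compounds (at 57.5 uM final) were preincubated 10 min at room temperature with coupling enzyme reagent before a 20 min substrate/AmpLite Red step.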
USP1-UAF1 inh: USP1/UAF1 (human) deubiquitinase inhibition; 390,000 tested, 0.23% active; O94782; recombinant USP1/UAF1, Ub-Rhodamine cleavage fluorescence; Potency, µM (series often up to 57.1 µM), for inactives: top-dose activity change, negative = inhibition, most hits filed as inhibitors; note: potency is the fitted concentration of half-maximal effect; nearly all actives have a fitted effect of over 60% in size
Target sequence (O94782 whole entry, looked up): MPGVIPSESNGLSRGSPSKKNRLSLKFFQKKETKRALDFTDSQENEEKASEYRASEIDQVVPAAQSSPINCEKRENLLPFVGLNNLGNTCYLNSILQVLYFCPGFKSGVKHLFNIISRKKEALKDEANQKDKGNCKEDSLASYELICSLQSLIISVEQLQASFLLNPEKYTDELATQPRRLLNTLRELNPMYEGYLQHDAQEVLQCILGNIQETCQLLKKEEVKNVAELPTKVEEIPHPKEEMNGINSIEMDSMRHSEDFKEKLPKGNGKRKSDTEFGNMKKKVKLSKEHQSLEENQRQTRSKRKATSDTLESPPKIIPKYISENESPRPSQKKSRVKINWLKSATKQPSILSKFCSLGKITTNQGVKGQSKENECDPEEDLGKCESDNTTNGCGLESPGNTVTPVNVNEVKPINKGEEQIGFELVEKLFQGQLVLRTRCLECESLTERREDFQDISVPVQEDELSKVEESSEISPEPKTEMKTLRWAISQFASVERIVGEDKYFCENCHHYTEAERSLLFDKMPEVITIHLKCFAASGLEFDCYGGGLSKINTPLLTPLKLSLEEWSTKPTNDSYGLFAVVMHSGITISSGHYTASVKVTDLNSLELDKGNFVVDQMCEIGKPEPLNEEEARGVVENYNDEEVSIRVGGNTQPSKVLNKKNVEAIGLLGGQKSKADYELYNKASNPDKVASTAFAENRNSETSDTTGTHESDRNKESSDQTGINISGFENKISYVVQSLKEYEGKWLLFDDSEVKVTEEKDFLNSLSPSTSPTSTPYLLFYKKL
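In this screen, compounds sit with the deubiquitinase complex (1nM) for 15 min at room temperature before Ub-Rho is added at 150nM final. Fluorescence rise is then followed for 6 reads every 60 seconds.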
VDR inhibitor: inhibitors of human vitamin D receptor; VDR-SRC2-3 peptide fluorescence polarization, 2 h; Potency, µM, for inactives: max response, negative = inhibition, most hits filed as inhibitors; 400,000 tested, 0.93% active; AID 504847; note: potency is the fitted concentration of half-maximal effect
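Measured by FP: displacement of SRC2-3 coactivator peptide from VDR by library compounds, following a two-hour ambient incubation.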
GALK inh: blocks human galactokinase activity. Potency, µM (titrated, usually from 57.5 µM), for inactives: at the top dose activity change, negative = inhibition, actives largely listed as inhibitors. P51570. Purified GALK, Kinase-Glo residual ATP luminescence. 270,000 tested, 0.007% active; note: potency is the fitted concentration of half-maximal effect
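Quantitative HTS: GALK 5 nM, ATP 35 uM, galactose 100 uM, 1 h room temperature, then luciferase-based ATP detection.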
USP2a inh: inhibitors of human ubiquitin-specific protease USP2a. O75604. USP2 core, Ub-CHOP2 coupled fluorogenic reporter, 485/531. Potency, µM (top dose mostly 38.3 µM), inactives show at the top dose activity change, negative = inhibition, hits mostly inhibitors. 330,000 tested, 0.01% active. AID 463254;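 note: potency is the fitted concentration of half-maximal effect; plate controls were DMSO wells for no effect and full inhibition by NEM control for full effect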
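USP2 core (10nM final) preincubated 30min RT with compound in 20mM Tris-HCl pH 8.0, 2mM CaCl2, 2mM beta-mercaptoethanol, 0.05% CHAPS; 25nM Ub-CHOP2 plus 25nM reporter substrate added, fluorescence (Ex485/Em531) read after 60min.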
PLK1 PBD inh: inhibitors of human PLK1 polo-box domain binding. P53350. Plk1 PBD binding of FITC phosphopeptide, fluorescence polarization. Potency, µM, inactives show max response, negative = inhibition, most hits filed as inhibitors. 360,000 tested, 2.8% active. AID 720504; note: potency is the fitted concentration of half-maximal effect; series mostly up to about 57 µM; nearly all actives have a fitted effect of over 65% in size
An asterisk follows results filed as active; ? = inconclusive; . = not tested or not shown. Unless noted, calls come from the whole dose curve; as a rule, active = well fitted curve in the direction sought with a large enough effect; inconclusive = small, poorly fitted or top-dose-only effect, or another doubt; inactive = no such curve, though single readings can be large; an effect the other way counts as inactive or inconclusive. Unless noted, % is set by controls: 0 for no effect and ±100 for the full control effect.

SMILES	FBPA coupling cs	USP1-UAF1 inh	VDR inhibitor	GALK inh	USP2a inh	PLK1 PBD inh
CCOc1ccc(C2C=C(c3cccc(OC)c3)Nc3nnnn32)cc1 (stereo unspecified)	.	-26%	-21%	.	.	.
Cn1c(N)c(C(=O)CCl)c(=O)n(Cc2ccccc2)c1=O	1	-1%	11%	.	4%	17µM*
Cc1ccc(C(=O)NNc2cc(N3CCCC3)nc(N3CCCC3)n2)cc1	-10	14µM*	6%	-3%	-2%	-13%
C=C1C(=O)O[C@@H]2C3OC3(C)CC/C=C(\C)CC[C@@H]12 (stereo partly specified)	0	.	.	.	.	.
C=CCn1c(SCC(=O)NC2CCS(=O)(=O)C2)nc2sc(CC)cc2c1=O (stereo unspecified)	5	-7%	5%	-2%	2%	-3%
CCOC(=O)Cn1c(=O)oc2ccc(C)cc21	-3	-9%	9%	-1%	1%	-6%
Cc1cccc(C(=O)Oc2c(Br)cc(Br)cc2/C=N/NC(=O)c2ccncc2)c1	1	-8%	?	-2%	3%	30µM*
Cn1c(NC(=O)/C=C\c2ccccc2)cc(=O)n(C)c1=O	0	-1%	-22%	-1%	-1%	-6%
COc1cccc(Cn2c(NCc3cccnc3)nc3c2c(=O)n(C)c(=O)n3C)c1	.	3%	5%	1%	1%	4%
Oc1cccc(O)c1O	.	.	79µM*	.	.	.
CN1CCN(C(=O)c2cc(Cl)cc(Cl)c2NC(=O)c2ccco2)CC1	1	-14%	-28%	-1%	-1%	27µM*
C=C(CN(C)C)C(=O)c1ccc(OC2OC(COC(C)=O)C(OC(C)=O)C(OC(C)=O)C2OC(C)=O)cc1 (stereo unspecified)	.	3%	40µM*	.	.	15µM*
COc1ccc(N2CCN(CCNC(=O)Nc3ccc(C)c(Cl)c3)CC2)cc1	0	4%	-10%	-2%	2%	-17%
O=c1c2ccccc2[nH]c2ccc(O)cc12	-10	-9%	6%	7%	8%	30µM*
NC(=O)C1CCCN(CCc2ccccc2)C1 (stereo unspecified)	-2	-12%	10%	-4%	0%	-4%
Cc1ccc2nc3c(cc2c1)c(C)nn3-c1ccccc1	-1	-28%	9%	.	0%	4%
CCc1cccc(C)c1NS(=O)(=O)c1cccs1	-2	-22%	-2%	0%	2%	-1%
O=C1NC(=O)C(c2cn(-c3ccccc3)nc2-c2ccc(F)cc2)N1 (stereo unspecified)	1	-15%	?	-2%	1%	5.3µM*
COc1cccc(/C=C/C(=O)c2cccc([N+](=O)[O-])c2)c1	-4	-12%	?	1%	0%	-16%
CC(C)C(=O)N1CCc2cc(-c3csc(N)n3)ccc21	1	-12%	-19%	0%	-1%	24µM*
OCC1O[C@H]([S-])[C@H](O)[C@@H](O)[C@@H]1O.[Au+] (stereo partly specified)	.	.	2.8µM*	.	.	.
CC[C@H](C)C1NC(=O)[C@H](CC(=O)O)NC(=O)c2cc([N+](=O)[O-])cc(I)c2NCCC(C(N)=O)NC1=O (stereo partly specified)	-2	-20%	-24%	.	0%	-8%
CCCN(CC(=O)Nc1ccccc1OC)C(=O)Cc1ccc2c(c1)CCC2	.	-22%	?	.	-1%	21µM*
Cc1ccc(CN2C(=O)c3ccccc3NC2c2cc(Br)ccc2O)cc1 (stereo unspecified)	-4	-15%	9%	8%	3%	-4%
COCCCn1c(=O)c2ccccc2c2ccccc2c1=O	0	-4%	-11%	-1%	0%	-1%
SMILES	FBPA coupling cs	USP1-UAF1 inh	VDR inhibitor	GALK inh	USP2a inh	PLK1 PBD inh
O=C(Nc1sc2c(c1C(=O)O)CCCCC2)c1ccccc1	-38*	-23%	?	2%	1%	19µM*
Cc1cc(C)n(-c2ccc(NC(=O)C3CCN(Cc4ccccn4)CC3)cc2)n1	-2	-7%	4%	-1%	0%	-16%
C=C1C(=O)OC2C=C(C)CCC=C(C)CCC12 (stereo unspecified)	6	.	40µM*	.	.	.
Cc1ccc(S(=O)(=O)NCC(=O)N(CC(=O)NCc2ccco2)Cc2ccco2)cc1	3	-25%	21%	-3%	10%	-7%
O=C(Nc1nc(-c2ccc(F)cc2)cs1)c1cnccn1	-2	-6%	2%	.	4%	-8%
O=S(=O)(Nc1ccc(O)c2ccccc12)c1ccc(F)cc1	.	?	?	.	.	27µM*
c1ccc(-c2nn[nH]n2)c(Nc2cccc3c2CCCC3)c1	10	.	40µM*	.	.	.
O=C(N/C(=C\c1ccccc1)C(=O)N1CCCCCC1)c1ccccc1	-2	?	-27%	-3%	-1%	30µM*
CCNc1nc(NCC)n2c(SCC(=O)Nc3ccc(CC)cc3)nnc2n1	.	-11%	50µM*	.	3%	6.7µM*
COc1ccccc1-c1ccccc1C1=CC(=O)CC(C)(C)C1=O	.	-6%	.	.	.	3%
COc1ccc(N2CCN(C(=O)CCc3c[nH]c4ccccc34)CC2)cc1	1	-15%	6%	3%	2%	0%
O=C(c1cc(-c2ccc(Cl)cc2)on1)N(Cc1cccc(F)c1)Cc1ccco1	.	-12%	25%	.	.	.
Cc1cc(OCc2nc3ccccc3s2)ccc1N	1	-7%	?	1%	-1%	11µM*
CCc1ccc([C@@H]2CC=C(C(=O)O)[C@H](c3ccccc3)N2S(=O)(=O)c2ccc(C)cc2)cc1	.	-13%	0%	.	-6%	?
COc1cccc(C(=O)/C=C/Nc2ccc(S(=O)(=O)Nc3onc(C)c3C)cc2)c1	12	-7%	-13%	-1%	3%	0%
Cc1ccccc1NCC(=O)N=Nc1c(O)[nH]c2ccc([N+](=O)[O-])cc12	-4	-8%	-4%	-1%	0%	-16%
COc1cc(C)c(C)cc1S(=O)(=O)n1c(C)nc2ccccc21	8	-16%	-22%	0%	3%	27µM*
O=C(NCCCc1ccncc1)C1CCC(=O)N(Cc2cccc(F)c2)C1 (stereo unspecified)	1	-20%	?	0%	0%	30µM*
Nc1c(-c2ccccc2)c(CSc2nc3ccccc3[nH]2)nn1-c1ccc(C(=O)O)cc1	6	-14%	?	0%	2%	15µM*
COc1ccc(C2=CC(=O)C=CC2=O)cc1	-36*	.	.	-2%	10%	.
